# MARV entry inh: blocks Marburg virus binding to or entry into cells; Marburg virus pseudotyped entry inhibition, cell reporter; Potency, µM (highest dose often 37.8 µM), hits mostly inhibitors; 1.8% of 300,000 active; AID 540276; calls by dose curve; tested in HEK293 cells
# LASV entry inh: inhibitors of Lassa virus binding or cell entry; Lassa virus pseudotype entry inhibition, cell reporter; Potency, µM (titrated, usually from 37.9 µM), actives largely listed as inhibitors; 1.2% of 300,000 active; AID 540256; calls by dose curve; tested in HEK293 cells; note: nearly all actives have a fitted effect of over 50% in size
# Sm TGR block: inhibitors of Schistosoma mansoni thioredoxin glutathione reductase | purified TGR, DTNB reduction, TNB absorbance 405 nm | Q962Y6 | 3% of 360,000 active | Potency, µM (top dose mostly 114 µM), usual class: inhibitors; note: nearly all actives have a fitted effect of over 60% in size
#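 TGR 20 nM + NADPH 100 uM (dispensed conc.), cpd preinc 15 min RT; start with NADPH (500 uM addition) then DTNB (15 mM addition). Kinetic TNB absorbance, 405 nm filter. Four-parameter Hill fit across titration.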
# RE007 growth inh: less growth of the S. pombe RE007 Vpr strain; AID 651644; Potency, µM (series often up to 92.2 µM), usual class: inhibitors; 0.21% of 360,000 active; S. pombe RE007 Vpr strain, BacTiter-Glo ATP luminescence, 24 h; active = well fitted falling curve with a large enough effect; inconclusive = small, poorly fitted or top-dose-only effect; inactive = no such curve, though single readings can be large or run the other way; note: nearly all actives have a fitted effect of over 50% in size
#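 Fission yeast RE007 carrying one integrated HIV-1 vpr copy, seeded at OD 0.01 in PMG+AL medium with 23 nL pinned compound. Grown 24 h at 30 degrees; viability read by BacTiter-Glo luminescence after 5 min.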
# HCV inh: blocks hepatitis C virus; Huh7.5.1 HCVcc-Cre infection, luciferase reporter, 44 h; 3.4% of 340,000 active; Potency, µM (titrated, usually from 41.8 µM), hits mostly inhibitors; AID 651820
#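 Compounds are dispensed onto cells plated 4 h earlier at 1,000 per well, with HCVcc-Cre virus (about 0.5 moi) added next. Following 44 h of culture, luminescent signal is measured for 15 sec after 15 min with substrate at room temperature.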
# FMDV antiviral: antivirals against foot and mouth disease virus; FMDV antiviral cell-based qHTS; Potency, µM (series often up to 57.9 µM), actives largely listed as inhibitors; 1.2% of 410,000 active; calls by dose curve; tested in HEK293T cells; note: read-out not given here; nearly all actives have a fitted effect of over 45% in size
# A number is an active result; – = inactive; ? = inconclusive; · = no result shown; [ ] = dose if it differs, or a comment. A selection: hits, their analogues and other compounds. The true share with any hit is near 7.2%. Unless noted, calls come from the whole dose curve; as a rule, active = well fitted curve in the direction sought with a large enough effect; inconclusive = small, poorly fitted or top-dose-only effect, or another doubt; inactive = no such curve, though single readings can be large; an effect the other way counts as inactive or inconclusive.
SMILES,MARV entry inh,LASV entry inh,Sm TGR block,RE007 growth inh,HCV inh,FMDV antiviral
O=C(CN(c1ccc(Cl)cc1)S(=O)(=O)c1ccc(Cl)c([N+](=O)[O-])c1)NCCc1ccccc1,?,–,·,–,11µM,–
Cc1ccc(-n2c(CCC(=O)O)ccc2-c2cccs2)cc1C,–,–,10µM,–,–,–
CCOc1ccc(CN2CCN(C(=O)c3cccc(F)c3)CC2)cc1,?,?,–,–,11µM,·
N#Cc1ccccc1/C=N/Nc1nc(-c2ccccc2)c2cc(Cl)ccc2n1,?,–,–,–,?,?
CCCCCCN1C=C/C(=C\C=C(C#N)C#N)c2ccccc21,–,–,–,–,?,?
CN(C)S(=O)(=O)c1ccc(C(=O)NCCN2C(=O)S/C(=C\c3cccnc3)C2=O)cc1,–,–,–,–,–,–
CC(C)SC1=NC(C)(C)C=C(/C=C/c2c(Cl)cccc2Cl)N1,?,–,20µM,–,–,?
CCN(CCO)c1ccc(N=Nc2cc(C)[nH]n2)cc1,?,?,–,–,–,13µM
C[C@@H]1C[C@](C)(C(=O)c2ccco2)C=C1c1ccco1,–,·,·,·,·,·
COc1ccc(C2=NOC3(CC(=O)N(c4ccc(F)cc4)C3=O)C2)c(OC)c1 (stereo unspecified),–,–,–,–,–,–
CC(=O)c1cccc(Nc2nc(-c3cccnc3)cs2)c1,?,?,–,–,?,–
Cc1ccc(NC(=O)CSc2nc(N)c3c4c(sc3n2)CSC(C)(C)C4)cc1,?,21µM,–,–,11µM,?
O=C(O)C1CC=CCC1C(=O)Nc1ccc(S(=O)(=O)N2CCCc3ccccc32)cc1 (stereo unspecified),2.1µM,3.3µM,–,–,–,–
CC(=O)Oc1ccc(-c2csc(Nc3ccc(S(N)(=O)=O)cc3)n2)cc1,–,?,–,–,?,–
Cc1ccc(-n2c(Cl)c(Cl)nc(Cl)c2=O)cc1,?,7.3µM,0.79µM,10µM,7.1µM,7.1µM
CC(=O)NC(c1cc(Cl)c2cccnc2c1O)C(C)C (stereo unspecified),·,·,–,·,·,–
CCCC(=O)Nc1ccc(C(=O)N/N=C/c2ccc([N+](=O)[O-])o2)cc1,11.6µM,?,–,–,?,?
COCCn1c(=O)c(-c2ccc(Cl)cc2)nc2cnc(Oc3cccc(Cl)c3)nc21,·,·,·,·,·,–
O=C1Nc2ccccc2/C1=N\N=C\C1=C(N2CCOCC2)C(=C\c2ccccc2)/CC1,·,·,45µM,·,·,·
N#Cc1ccccc1CSc1nnc2ccc3ccccc3n12,–,–,–,·,·,–
CC(=O)N1CCN(c2ccnc3cc(Cl)ccc23)CC1,–,–,–,–,–,–
c1ccc2c(c1)CCN(c1nc3cc4c(cc3s1)OCCO4)C2,?,4.6µM,–,?,?,7.9µM
O=C(Nc1ccc(N2CCN(C(=O)c3ccccc3)CC2)c(Cl)c1)c1ccco1,?,?,?,–,10µM,–
O=C(CNC(=O)c1ccccc1Cl)N/N=C/c1ccc([N+](=O)[O-])s1,?,?,–,–,13µM,–
Cc1cc(Nc2cc(Cl)ccc2C)n2nc(-c3ccccc3)nc2n1,–,–,–,·,·,?
SMILES,MARV entry inh,LASV entry inh,Sm TGR block,RE007 growth inh,HCV inh,FMDV antiviral
CC(C)c1ccc(CC(=O)N2CCC2(C)C(=O)Nc2cnc3ccccc3c2)cc1 (stereo unspecified),·,·,·,–,·,?
COc1ccc(-c2cc(C(=O)NCc3ccc(F)cc3)c3c(-c4ccc(F)cc4)[nH]nc3n2)cc1OC,·,?,–,·,·,–
Cc1cccc2c(C(=O)N3CCN(c4ccccn4)CC3)cc(-c3cccc(Br)c3)nc12,·,·,–,–,?,25.1µM
O=[N+]([O-])c1ccc(N/N=C2/CCCCC2c2ccccn2)cc1 (stereo unspecified),1.1µM,?,?,–,?,–
O=C(N/N=C\c1c(O)ccc2ccccc12)c1ccc(Cn2cccn2)o1,5.8µM,13µM,–,–,?,?
COc1cccc2c1C(=O)C=C(C)C2=O,11µM,11µM,?,?,?,?
COC(=O)C1CCCCN1Cc1ccc2c(c1)CN(C1CCSCC1)CCO2 (stereo unspecified),·,·,·,·,·,–
COc1cccc(CNc2nc3c(-c4ccccc4)nnn3c3ccccc23)c1,?,–,–,·,·,–
Cc1ccc(Cl)cc1N1CCN(C(=O)C2CCN(Cc3nc(-c4ccc(Cl)cc4)oc3C)CC2)CC1,–,?,–,·,·,?
COc1ccc(/C=N/NC(=O)c2ccoc2C)cc1OC,–,?,–,–,–,–
COc1ccc(-c2cc(C(F)(F)F)n3ncc(C(=O)NCC4CCCO4)c3n2)cc1 (stereo unspecified),–,–,–,–,–,–
C=C(Br)CO[C@@H]1C=C[C@@H](c2ccccc2)O[C@@H]1COC,–,·,·,·,·,·
CCC(c1nnnn1C1CCCC1)N(Cc1cccs1)Cc1cc2cc(C)ccc2[nH]c1=O (stereo unspecified),?,?,–,–,–,–
O=C(/C=C/c1ccccc1Cl)Nc1cccc(O)c1,·,·,–,–,–,–
COc1ccccc1N1CCN(Cc2nc(N)nc(Nc3ccc(C)c(Cl)c3)n2)CC1,–,?,–,–,11µM,–
COc1cc2c(cc1OC)C1(CCCC1)C(N)=C2C#N,?,?,–,–,3.16µM,–
C[C@H](NC(=O)c1ccccc1)C(=O)N1CCN(Cc2ccc3c(c2)OCO3)CC1,·,·,·,–,–,–
Cc1nn(C)cc1C(=O)/C=C/c1ccc([N+](=O)[O-])cc1,?,?,–,–,22µM,–
COc1ccc(NC(=S)Nc2ccc(C)c(S(=O)(=O)N3CCCCC3)c2)cc1,15µM,–,–,·,?,·
COc1cc(Cc2ccc(N)c(OC)c2)ccc1N,–,–,–,–,–,–
CCNC(=O)N1CCN(CCCC(c2ccc(F)cc2)c2ccc(F)cc2)CC1,10µM,?,–,–,?,?
CCN1C(=O)C2(C(C(=O)c3ccc(C)o3)=C(O)C(=O)N2CCCN(C)C)c2ccccc21 (stereo unspecified),–,–,32µM,–,–,–
O=C(CCCCCn1c(=O)[nH]c2ccsc2c1=O)NCc1ccccc1,?,–,–,·,·,–
Cc1ccc(C2c3c(C)nn(-c4ccc([N+](=O)[O-])cc4)c3N=C3C(=O)Nc4ccccc4N32)cc1 (stereo unspecified),·,·,–,·,·,·
COc1cc(OC)cc(C(=O)NCC(=O)NCCN2C(=O)S/C(=C\c3ccccc3Cl)C2=O)c1,·,·,–,–,10µM,–
SMILES,MARV entry inh,LASV entry inh,Sm TGR block,RE007 growth inh,HCV inh,FMDV antiviral
Cn1c(=O)n(CCc2ccccc2)c(=O)c2c1nc1n2CCCN1Cc1ccccc1,?,16µM,–,–,–,20µM
COC(=O)[C@]1(C)C[C@H]1[C@H](NP(=O)(c1ccccc1)c1ccccc1)c1ccccc1,–,?,–,–,–[8.37 µM],–
O=C(CCCSc1nc(-c2ccco2)cc(C(F)(F)F)n1)Nc1ccc2c(c1)OCO2,–,–,–,–,4µM,–
CCN1CCN(c2ccc(NC(=O)c3ccc(OC)c(S(=O)(=O)N4CCCC4)c3)cc2)CC1,·,·,–,–,–,–
Cc1ccc(C)c(-n2nnc(C(=O)Nc3ccc(Br)cc3)c2C)c1,–,–,–,·,·,–
O=c1oc2ccccc2cc1-c1ccc(O)cc1,?,–,–,–,?,–
CC(C)(C)c1ccc(CC(=O)N2CCC2(C)C(=O)Nc2cnc3ccccc3c2)cc1 (stereo unspecified),·,·,·,–[18.4 µM],·,20µM

# High-throughput results: PubChem BioAssay, National Center for Advancing Translational Sciences (NCATS)
